The results in this text go back to PubChem BioAssay.

One test concerns the target Albumin (Bos taurus) (UniProt P02769). The experiment in a line: bovine serum albumin binders on microarray, profiling panel, artefact control for SMM control protein annotation, biochemical, small-molecule microarray, Alexa647 label, 635/667 nm fluorescence (AID 1118).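 Further: score merges 667 nm emission intensity and signal-to-noise per printed compound spot.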 The following applies: BSA-A647 binding, fluorescence 635 nm, higher = more signal.
Test [1] in a line: small-molecule microarray binders of probe aXIP, primary screen, biochemical, NeuroSMM set, 635/667 nm fluorescence (AID 1119).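 Further: probe is the protein aXip251-270 applied at 1 µg/mL to compound-printed slides; binding of probe to printed compounds measured as 667 nm fluorescence plus signal to noise.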 The conditions noted are these: higher = more signal, called active from +8 up or from −8 down.
Test [2] in a line: small-molecule binders of probe aNOTCH3, primary screen, biochemical, small-molecule microarray, 635/667 nm fluorescence (AID 1120).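 Further: probe is a biotin-tagged antibody raised against NOTCH3 rather than NOTCH3 protein; score merges spot fluorescence near 667 nm with spot signal to noise.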 The conditions noted are these: higher = more signal.
A short description of test [3]: small-molecule binders of probe aNOTCH2, primary screen, biochemical, small-molecule microarray, 635/667 nm fluorescence (AID 1121).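 Further: score merges feature fluorescence read at 667 nm with its signal to noise.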 The conditions noted are these: higher = more signal.
Test [4] has as its target Carbonic anhydrase 2 (Homo sapiens) (UniProt P00918). Nature of the test: CAII small-molecule binders, profiling panel, biochemical, small-molecule microarray, Alexa647-labelled CAII (AID 1122). The following applies: CAII-A647 binding fluorescence, higher = more signal.
Test [5] is described as follows: COS7 lysate on small-molecule microarray, probe aHis, 635 nm (AID 1123).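 Further: z-score combines 667nm fluorescence intensity with signal-to-noise per printed compound spot.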 The conditions noted are these: COS7 cell lysate, fluorescence, higher = more signal.
Test [6] is described as follows: compound binding in COS7 lysate, probe aLAP1, primary screen, cell lysate, small-molecule microarray (AID 1124).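 Further: lysate comes from COS7 cells expressing LAP1 and is applied at 0.3 µg/mL; score merges spot fluorescence near 667 nm with signal-to-noise over triplicate slides.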 The conditions noted are these: probe aLAP1, fluorescence, higher = more signal.
The subject of the next test is Sam68 (KHDRBS1). Nature of the test: Sam68 small-molecule binders, primary screen, biochemical, small-molecule microarray, 635 nm fluorescence (AID 1125).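 Further: score merges 667 nm channel intensity with signal to noise over triplicate slides.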 The following applies: small-molecule microarray binding, higher = more signal.
Test [7] relates to Chordin-like protein 2 (CHRDL2). Nature of the test: CHRDL2 small-molecule binders, primary screen, biochemical, small-molecule microarray, 635 nm fluorescence (AID 1126).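 Further: printed compound slides probed with Chrdl2 protein at 4 µg/mL for 1 h at 4 C; score merges 667 nm emission intensity with signal to noise over three replicate slides.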 The following applies: small-molecule microarray binding, fluorescence 635 nm; higher = more signal.
In test [8] the target is Concanavalin-A (Canavalia ensiformis) (UniProt P02866). The experiment in a line: ConA small-molecule binders, primary screen, artefact control for SMM control protein annotation, biochemical, small-molecule microarray, Alexa647 label, 635 nm (AID 1127).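 Further: z combines 667 nm emission intensity with signal-to-noise across three replicate slides.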 The conditions noted are these: ConA-A647 binding fluorescence, higher = more signal.
Test [9] can be described thus: anti-His antibody binders, primary screen, artefact control for SMM control protein annotation, biochemical, small-molecule microarray, 635 nm fluorescence (AID 1128).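 Further: score merges feature fluorescence with signal-to-noise for each printed compound spot.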 The conditions noted are these: anti-His Alexa647 antibody binding, higher = more signal.
The subject of test [10] is Human papillomavirus type 1a E7 protein (residues 1-88). Nature of the test: HPV1a E7 small-molecule binders, primary screen, biochemical, small-molecule microarray, residues 1-88, 635 nm (AID 1129). The conditions noted are these: small-molecule microarray binding, fluorescence 635 nm; higher = more signal.
Test [11] concerns the target Focal adhesion kinase 1 (Homo sapiens) (UniProt Q05397). Nature of the test: small-molecule microarray binders of FAK, primary screen, biochemical, 635/667 nm fluorescence, BSA, DTT (AID 1130).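 Further: composite of spot emission at 667 nm and signal to noise over triplicate slides.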 The conditions noted are these: PTK2 binding, 635 nm fluorescence, higher = more signal.
Test [12] deals with Fibrinogen (Alexa647-labelled). Nature of the test: fibrinogen binders on compound microarrays, profiling panel, artefact control for SMM control-protein annotation, biochemical, small-molecule microarray, 635/667 nm fluorescence (AID 1131).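 Further: z-score merges 667 nm fluorescence with per-spot signal-to-noise over triplicate slides.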 The following applies: fibrinogen-A647 binding fluorescence, higher = more signal.
The target of test [13] is Follistatin (Homo sapiens) (UniProt P19883). Nature of the test: follistatin binders on small-molecule microarrays, primary screen, biochemical, small-molecule microarray, 635/667 nm fluorescence (AID 1132). The following applies: FST binding, 635 nm fluorescence, higher = more signal.
Test [14] addresses Fibroblast growth factor 2 (Homo sapiens) (UniProt P09038). Nature of the test: FGF2 binders on small-molecule microarrays, primary screen, biochemical, small-molecule microarray, 635/667 nm fluorescence (AID 1133). The following applies: small-molecule microarray binding, FGF2, fluorescence 635/667; higher = more signal.
The nature of test [15]: mitochondrial membrane potential change in A549 cells, profiling panel, cell-based, JC-1 fluorescence, basal, 24 h, 100 nL (AID 1138).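 Further: A549 lung adenocarcinoma cells under basal conditions with no added stimulus; test concentration not given here.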 The following applies: higher = more signal.
A further test relates to Lefty1. The experiment in a line: Lefty1 binders on small-molecule microarrays, primary screen, biochemical, small-molecule microarray, 635/667 nm fluorescence (AID 1139). The conditions noted are these: small-molecule microarray binding, fluorescence 635/667; higher = more signal.
Test [16] relates to wheat germ agglutinin (Triticum aestivum), Alexa647-labelled. The experiment in a line: wheat germ agglutinin binders on compound microarrays, profiling panel, artefact control for SMM control-protein annotation, biochemical, small-molecule microarray, 635/667 nm fluorescence (AID 1140).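 Further: score merges 667 nm feature emission with signal to noise over triplicate slides.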 The following applies: WGA-A647 binding, 635 nm fluorescence, higher = more signal.
For test [17], the target named is Luciferin 4-monooxygenase (Photinus pyralis) (UniProt P08659). The experiment in a line: firefly luciferase enzyme inhibitors, primary screen, biochemical, luminescence, purified enzyme, 2006 set (AID 1141).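 Further: cell-free assay with purified firefly luciferase at 100 ng per well in PBS; test concentration not given here.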 The following applies: SteadyGlo luminescence, 30 min, higher = more signal, called active from +8 up or from −8 down.

SMILES strings stand for the structures. The source made the active and inactive calls.

Luciferin 4-monooxygenase (Photinus pyralis), sequence (P08659 whole entry, looked up): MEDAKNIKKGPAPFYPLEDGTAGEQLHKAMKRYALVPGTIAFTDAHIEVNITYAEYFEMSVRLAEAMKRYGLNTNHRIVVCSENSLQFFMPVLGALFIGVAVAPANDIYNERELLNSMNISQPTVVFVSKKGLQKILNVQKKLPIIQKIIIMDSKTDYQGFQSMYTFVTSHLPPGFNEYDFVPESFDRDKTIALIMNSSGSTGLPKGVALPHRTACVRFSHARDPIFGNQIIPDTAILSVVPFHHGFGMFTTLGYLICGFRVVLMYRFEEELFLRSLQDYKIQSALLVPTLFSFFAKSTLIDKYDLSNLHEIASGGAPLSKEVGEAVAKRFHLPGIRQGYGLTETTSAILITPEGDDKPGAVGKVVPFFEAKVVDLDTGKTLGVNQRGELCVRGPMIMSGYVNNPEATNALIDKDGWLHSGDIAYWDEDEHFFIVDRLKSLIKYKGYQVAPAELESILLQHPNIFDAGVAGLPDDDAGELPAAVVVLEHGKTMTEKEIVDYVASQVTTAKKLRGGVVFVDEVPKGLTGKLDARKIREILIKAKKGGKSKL
Albumin (Bos taurus), sequence (P02769 whole entry, looked up): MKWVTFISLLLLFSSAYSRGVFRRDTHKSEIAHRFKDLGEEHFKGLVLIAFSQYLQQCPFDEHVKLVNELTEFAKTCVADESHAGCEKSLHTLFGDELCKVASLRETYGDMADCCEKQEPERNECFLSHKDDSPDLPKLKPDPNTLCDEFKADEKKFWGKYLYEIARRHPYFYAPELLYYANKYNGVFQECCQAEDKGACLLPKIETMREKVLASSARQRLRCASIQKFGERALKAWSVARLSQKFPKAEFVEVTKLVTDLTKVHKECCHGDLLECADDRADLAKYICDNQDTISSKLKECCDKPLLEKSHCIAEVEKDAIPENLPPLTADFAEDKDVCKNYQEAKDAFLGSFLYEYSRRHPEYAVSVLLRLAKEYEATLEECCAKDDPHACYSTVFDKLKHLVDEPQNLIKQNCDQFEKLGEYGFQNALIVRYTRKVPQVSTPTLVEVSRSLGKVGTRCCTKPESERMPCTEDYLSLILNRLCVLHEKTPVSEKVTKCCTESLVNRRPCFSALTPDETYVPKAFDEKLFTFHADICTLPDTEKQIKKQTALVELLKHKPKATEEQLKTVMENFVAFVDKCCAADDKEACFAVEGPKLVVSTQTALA
Concanavalin-A (Canavalia ensiformis), sequence (P02866 whole entry, looked up): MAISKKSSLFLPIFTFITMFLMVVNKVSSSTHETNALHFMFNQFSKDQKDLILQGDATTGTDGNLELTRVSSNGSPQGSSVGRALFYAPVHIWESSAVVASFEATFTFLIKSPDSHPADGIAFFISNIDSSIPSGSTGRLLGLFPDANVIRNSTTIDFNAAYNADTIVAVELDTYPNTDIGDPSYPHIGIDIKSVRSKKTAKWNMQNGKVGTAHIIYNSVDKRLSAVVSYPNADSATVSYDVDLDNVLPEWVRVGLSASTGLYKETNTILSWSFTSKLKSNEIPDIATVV
Follistatin (Homo sapiens), sequence (P19883 whole entry, looked up): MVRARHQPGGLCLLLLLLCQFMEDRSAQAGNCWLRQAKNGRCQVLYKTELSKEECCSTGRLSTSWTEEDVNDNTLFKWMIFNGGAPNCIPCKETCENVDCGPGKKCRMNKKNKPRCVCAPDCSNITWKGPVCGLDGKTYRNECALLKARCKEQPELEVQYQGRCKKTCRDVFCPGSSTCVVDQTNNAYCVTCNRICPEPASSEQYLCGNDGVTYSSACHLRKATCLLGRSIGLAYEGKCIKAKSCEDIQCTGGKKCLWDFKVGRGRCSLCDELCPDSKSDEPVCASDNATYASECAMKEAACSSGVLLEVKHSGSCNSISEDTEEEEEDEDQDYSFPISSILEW
Fibroblast growth factor 2 (Homo sapiens), sequence (P09038 whole entry, looked up): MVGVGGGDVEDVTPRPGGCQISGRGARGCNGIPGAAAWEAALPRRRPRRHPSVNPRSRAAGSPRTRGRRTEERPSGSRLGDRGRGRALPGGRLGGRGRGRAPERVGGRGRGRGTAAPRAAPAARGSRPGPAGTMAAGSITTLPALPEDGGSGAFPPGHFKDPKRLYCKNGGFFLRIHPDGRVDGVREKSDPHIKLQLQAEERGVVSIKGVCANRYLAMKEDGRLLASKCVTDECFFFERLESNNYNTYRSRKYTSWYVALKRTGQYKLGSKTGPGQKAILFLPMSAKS
Focal adhesion kinase 1 (Homo sapiens), sequence (Q05397 whole entry, looked up): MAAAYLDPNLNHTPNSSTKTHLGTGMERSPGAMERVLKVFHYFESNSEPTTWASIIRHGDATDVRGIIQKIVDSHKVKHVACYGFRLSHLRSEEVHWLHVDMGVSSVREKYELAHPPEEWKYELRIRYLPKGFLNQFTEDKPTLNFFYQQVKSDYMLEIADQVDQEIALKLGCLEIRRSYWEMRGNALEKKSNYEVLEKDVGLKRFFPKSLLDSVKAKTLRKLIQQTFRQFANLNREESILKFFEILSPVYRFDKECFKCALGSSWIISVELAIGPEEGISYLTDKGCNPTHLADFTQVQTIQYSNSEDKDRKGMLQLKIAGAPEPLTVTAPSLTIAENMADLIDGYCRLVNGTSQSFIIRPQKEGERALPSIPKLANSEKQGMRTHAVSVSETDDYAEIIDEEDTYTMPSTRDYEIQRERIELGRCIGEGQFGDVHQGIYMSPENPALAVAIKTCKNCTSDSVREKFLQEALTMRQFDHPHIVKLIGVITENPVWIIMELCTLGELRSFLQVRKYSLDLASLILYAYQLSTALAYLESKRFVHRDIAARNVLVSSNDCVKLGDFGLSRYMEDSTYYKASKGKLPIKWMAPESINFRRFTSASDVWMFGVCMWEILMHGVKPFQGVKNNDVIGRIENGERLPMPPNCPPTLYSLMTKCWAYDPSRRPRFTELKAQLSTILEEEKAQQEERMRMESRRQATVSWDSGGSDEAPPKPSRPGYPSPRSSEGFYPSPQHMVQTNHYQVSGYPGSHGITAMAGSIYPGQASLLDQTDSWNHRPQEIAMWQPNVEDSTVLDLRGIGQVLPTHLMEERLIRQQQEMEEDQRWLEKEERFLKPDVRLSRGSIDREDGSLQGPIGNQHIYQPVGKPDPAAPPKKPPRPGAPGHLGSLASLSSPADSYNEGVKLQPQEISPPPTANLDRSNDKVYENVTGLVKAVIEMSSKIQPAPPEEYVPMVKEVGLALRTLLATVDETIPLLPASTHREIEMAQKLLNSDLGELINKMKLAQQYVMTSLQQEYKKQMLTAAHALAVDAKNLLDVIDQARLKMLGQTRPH

Consider `C=CC[C@]1(C(=O)NCC(O)CO)N=C(c2ccc(OCCCO)cc2)O[C@H]1c1ccccc1` (stereo not given in full), for which the composite z-score is 0.704 in the test with Albumin (Bos taurus); -0.0391 in test [2]; -0.0877 in [3]; 0.793 in [4]; 3.04 in [5]; 1.3 in test [6]. Besides, the composite z-score with Sam68 (KHDRBS1) is -0.126; in [7], -1.43; in test [8], -0.49; in test [9], 0.307; in test [10] it was 0.904; in test [11], 0.12. The composite z-score in test [12] is 0.106; in test [13], -0.307; in test [14], -0.651; in the test with Lefty1, -1.51; in test [16], 0.587. Moreover, the composite Z-score in [1] is 1.59 (inactive). Moreover, the z-score was 0.985 in test [15] and -0.428 (inactive) in test [17].
Take `O=C1O[C@H](c2ccccc2)[C@H](c2ccccc2)N2[C@H]1[C@@H](C(=O)NC[C@H](O)c1ccccc1)[C@]1(C(=O)Nc3ccc(C#CC4=CCCCC4)cc31)[C@H]2c1ccc(OCCO)cc1`: the composite z-score with Albumin (Bos taurus) was 0.534; in test [2], 0.141; in [3] it was -0.0741; in [4], 0.522; in test [5], 0.864; in test [6], 0.402. The composite z-score turned out to be 1.31 in the test with Sam68 (KHDRBS1); 0.424 in [7]; 1.11 in test [8]; 0.879 in [9]; 1.19 in test [10]; 0.73 in test [11]. The composite z-score worked out at 0.874 in [12]; 1.2 in test [13]; 0.527 in test [14]; 1.26 in the test with Lefty1; 0.944 in [16]. For the same molecule, in [1], the composite Z-score is 0.318 (inactive). Also, the z-score was -1.76 in test [15] and -1.4 (inactive) in test [17].
On to `CC(C)[Si](OCC[C@H]1O[C@]2(C(=O)N(Cc3ccccc3)c3ccccc32)[C@@H](C)[C@@H]1[Si](C)(C)O)(C(C)C)C(C)C`, for which the composite z-score in the test with Albumin (Bos taurus) was 0.114; in [2], 0.0026; in test [3], -0.148; in test [4], 0.191; in [5], 0.379; in test [6] it was 0.0893. The composite z-score is 0.0631 in the test with Sam68 (KHDRBS1); -0.0644 in [7]; 0.367 in [8]; -0.197 in test [9]; -0.694 in test [10]; 0.104 in test [11]. Also, the composite z-score is 0.618 in [12]; 0.122 in test [13]; -0.206 in test [14]; 0.218 in the test with Lefty1; 0.128 in [16]. In addition, in [1], the composite Z-score was -0.0745 (inactive). Besides, the z-score in [15] was -0.761; in [17], -0.183 (inactive).
Regarding `CCOC(=O)C[C@H]1[C@H](OC(=O)c2ccccc2-c2ccccc2)[C@@H](NC(=O)C2CCCCC2)c2cc(OCCCO)ccc2N1C(=O)c1ccccc1`, the composite z-score with Albumin (Bos taurus) was 0.576; in test [2] it was -0.0647; in test [3], -0.0784; in test [4], 0.393; in test [5], 0.68; in [6], -0.175. Moreover, the composite z-score in the test on Sam68 (KHDRBS1) is 0.692; in test [7], 0.173; in test [8], 0.404; in test [9] it was 0.198; in test [10], 0.352; in [11], -0.268. In addition, the composite z-score in [12] is 0.334; in test [13], 0.392; in [14], 1.39; with Lefty1 it was 0.845; in test [16], -0.109. Moreover, the composite Z-score in [1] was 0.909 (inactive). For the same molecule, the z-score is 1.33 in test [15] and -0.539 (inactive) in test [17].
Take `COc1cc2c(cc1OC)CN(C(=O)[C@H]1[C@@H]3C(=O)O[C@@H](c4ccccc4)[C@@H](c4ccccc4)N3[C@@H](c3ccccc3OCCO)[C@]13C(=O)Nc1ccc(C#CC4(O)CCCCCC4)cc13)CC2`: the composite z-score with Albumin (Bos taurus) is 0.168; in [2], -0.0043; in test [3], -0.0211; in test [4], 0.314; in test [5] it was 2.12; in [6] it was 0.982. The composite z-score in the test with Sam68 (KHDRBS1) was 1.3; in test [7], 0.454; in test [8] it was 1.13; in [9], 2.85; in [10], 1.21; in test [11], -0.0047. Besides, the composite z-score in test [12] was determined as 0.922; in test [13], 1.37; in test [14], 1.27; with Lefty1, 0.971; in test [16], 1.08. In addition, the composite Z-score in test [1] was 0.267 (inactive). Further, the z-score is -0.627 in test [15] and -1.02 (inactive) in [17].
